# Data: PubChem BioAssay (Tox21)
# Records with an inconclusive call do not appear. Entries that show only a call come without a potency. The source made the active and inactive calls. The call rests on the fitted dose curve; in most records, active means well fitted cell-killing curve with a large enough effect in the repeat runs; inconclusive means weak or mixed curves, or effect the other way; inactive means flat fitted curve, though single readings scatter.
# Assay: qHTS RealTime-Glo MT Cell Viability Assay in HepG2 cells - 40 hour (AID 1224870); further: nearly all actives have a fitted effect of over 50% in size
# Details: RealTime-Glo luminescence; series mostly up to 76.8 µM
# Text: National Center for Advancing Translational Sciences [NCATS]
# NIH Chemical Genomics Center [NCGC]
# U.S. Environmental Protection Agency [EPA]
# National Institutes of Environmental Health Sciences [NIEHS]
# National Toxicology Program [NTP]
# U.S. Food and Drug Administration [FDA]
# Measure of cell viability is critical in the cell-base assay. Analysis of cell viability is necessary for the characterization of cell responses to cytotoxic drugs and environmental stress. A RealTime-Glo MT Cell Viability Assay to monitor cell viability in real time of continues cell culture during 40 hours of compound treatment was used to screen Tox21 10K library compounds in HepG2 cells. The RealTime-Glo MT Cell Viability Assay is a nonlytic, homogeneous, bioluminescent method to measure cell viability in real time using a simple, plate-based method. The assay involves adding NanoLuc luciferase and a cell-permeant prosubstrate to cells in culture. Viable cells reduce the proprietary prosubstrate to generate a substrate for NanoLuc luciferase. This substrate diffuses from cells into the surrounding culture medium, where it is rapidly used by the NanoLuc Enzyme to produce a luminescent signal. The signal correlates with the number of viable cells, making the assay well suited for cytotoxicity studies.
# Tox21 Assay Protocol Summary:
# The mixture of HepG2 cell suspension and reagents were dispensed at 600cells/6 ul/well in 1536-well tissue culture treated black solid bottom plates using a Multidrop dispenser. After the assay plates were incubated at a 37 C/5% CO2 incubator for 5 hours, 23 nL of compounds dissolved in DMSO, positive and negative controls was transferred to the assay plate by a pintool work station. The plates were incubated at 37 C for 40 hours. The luminescence intensity were measured at 0h, 8h, 16h, 24h, 32h and 40h time points using ViewLux plate reader during compound treatment.
row,SMILES,Potency
1,CC(=O)N[C@H]1[C@H]([C@H](O)[C@H](O)CO)OC(C(=O)O)=C[C@@H]1N=C(N)N,inactive
2,NCCCC(N)(C(=O)O)C(F)F (stereo not given),inactive
3,CCOCC(C)O (stereo not given),inactive
4,CC(=O)O[C@@]12CO[C@@H]1C[C@H](O)[C@@]1(C)C(=O)[C@H](O)C3=C(C)[C@@H](OC(=O)[C@H](O)[C@@H](NC(=O)OC(C)(C)C)c4ccccc4)C[C@@](O)([C@@H](OC(=O)c4ccccc4)[C@H]21)C3(C)C,inactive
5,CCCCCCCCCCCCCCC(=O)O,inactive
6,O=C(c1ccccc1O)c1ccccc1O,inactive
7,CC(C)(C)C(=O)Oc1ccc(S(=O)(=O)Nc2ccccc2C(=O)NCC(=O)O)cc1,inactive
8,CN(C)CCCCCCN(C)C,inactive
9,CN(C)CCCN(C)CCCN(C)C,inactive
10,C[C@H]1C[C@H]2[C@@H]3CCC4=CC(=O)C=C[C@]4(C)[C@H]3C(=O)C[C@]2(C)[C@@]1(O)C(=O)CO,inactive
11,O=C1c2ccccc2C(=O)c2cc(O)ccc21,inactive
12,CC1=NN(c2cc(S(=O)(=O)O)ccc2Cl)C(=O)C1N=Nc1ccccc1 (stereo not given),inactive
13,CN1C(C)(C)CC(O)CC1(C)C,inactive
14,COc1cc(C(=O)OC(COCCC(C)C)CN2CCOCC2)cc(OC)c1OC (stereo not given),inactive
15,Nc1ccn([C@@H]2O[C@H](CO)[C@@H](O)C2(F)F)c(=O)n1,inactive
16,CCCCCC(C)N (stereo not given),inactive
17,CCCCCCC#CC(=O)OC,inactive
18,Cc1ccc(C(=O)c2ccc(CC(=O)O)n2C)cc1,inactive
19,CC(COc1ccccc1)NN (stereo not given),inactive
20,COc1ccccc1OCC1CNC(=O)O1 (stereo not given),inactive

row,SMILES,Potency
1,COc1cccc(OC)c1C(=O)N[C@@H]1C(=O)N2[C@@H]1SC(C)(C)[C@@H]2C(=O)O,inactive
2,O=Cc1cccc(Br)c1,inactive
3,C=CC(=O)OCCCl,inactive
4,Cc1ncc(COP(=O)(O)O)c(C=O)c1O,inactive
5,CCN(Cc1ccccc1)c1ccccc1,inactive
6,COc1c(N2CCNC(C)C2)c(F)cc2c(=O)c(C(=O)O)cn(C3CC3)c12 (stereo not given),inactive
7,O=C1CCCCCCCCCCCCCCO1,inactive
8,O=C(O)Cc1csc(-c2ccc(Cl)cc2)n1,inactive
9,O=C(O)CNC(=O)c1ccc(CO)o1,inactive
10,CC1(C)OC[C@@H](COC(=O)CCc2ccc(OC[C@@H](O)CNCCNC(=O)N3CCOCC3)cc2)O1,inactive
11,CC1=CC(=O)[C@H]2C[C@@H]1C2(C)C,inactive
12,COc1cc(C(=O)NCc2ccc(OCCN(C)C)cc2)cc(OC)c1OC,inactive
13,CC1=C(C/C=C(\C)CCC[C@H](C)CCC[C@H](C)CCCC(C)C)C(=O)c2ccccc2C1=O,inactive
14,CC1OC1C1CCC2(C)OC2C1 (stereo not given),inactive
15,CCCCOCCOC(=O)COc1cc(Cl)c(Cl)cc1Cl,inactive
16,O=C(O)CC(C(=O)O)S(=O)(=O)O (stereo not given),inactive
17,Cc1ccccc1N=C(N)N=C(N)N,inactive
18,CNCCO,inactive
19,CCC(C)(CCCC(C)C)OC(C)=O (stereo not given),inactive
20,Cc1ncc([C@@H](CCCCCCc2ccc3c(n2)NCCC3)CC(=O)O)cn1,inactive
